# From PubChem BioAssay
# A selection: hits, their analogues and other compounds. The true share with any hit is near 12%.
# OTUD3 block – blocks human OTUD3 ubiquitin-rhodamine cleavage; hit rate 0.7% among 47,000; Q5T2D3; purified OTUD3, Ub-rhodamine fluorescence, 2 h; inhibition, % at 25 µM; AID 1645858
# Target sequence (Q5T2D3 whole entry, looked up): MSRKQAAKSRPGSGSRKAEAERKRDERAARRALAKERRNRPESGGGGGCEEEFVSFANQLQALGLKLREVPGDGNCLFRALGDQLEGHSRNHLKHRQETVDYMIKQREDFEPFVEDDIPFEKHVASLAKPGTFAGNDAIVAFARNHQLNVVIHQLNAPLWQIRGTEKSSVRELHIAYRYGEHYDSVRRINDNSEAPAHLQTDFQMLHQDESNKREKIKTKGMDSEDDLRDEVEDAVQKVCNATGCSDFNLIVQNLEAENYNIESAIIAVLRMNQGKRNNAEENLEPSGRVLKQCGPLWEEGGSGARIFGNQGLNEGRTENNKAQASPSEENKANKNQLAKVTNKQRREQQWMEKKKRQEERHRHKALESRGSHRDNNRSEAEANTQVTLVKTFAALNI
# USP28 block – inhibitors of human USP28 deubiquitinase. purified USP28, Ub-rhodamine cleavage fluorescence, 30 min. hit rate 3% among 47,000. Q96RU2. inhibition, % at 25 µM
# USP17 inh – blocks human USP17 ubiquitin-rhodamine cleavage. A8MUK1. hit rate 6.5% among 47,000. inhibition, % at 50 µM. purified USP17, Ub-rhodamine cleavage fluorescence, 3 h. AID 1645855
# USP30 block – blocks human USP30 ubiquitin-rhodamine cleavage; Q70CQ3; purified USP30, Ub-rhodamine cleavage fluorescence; inhibition, % at 25 µM; hit rate 5.3% among 47,000; AID 1645860
# An asterisk follows results filed as active; i = inactive; · = no result shown. Cut-off read from the data, not from the text of the source: active = inhibition above about 30%; inactive = the rest.
SMILES,OTUD3 block,USP28 block,USP17 inh,USP30 block
COc1ccc(NC(=O)CN2C(=O)CSc3ncccc32)cc1,-5,-8,·,-8
CCOc1ccc(S(=O)(=O)Nc2ccc[nH]c2=O)cc1,-2,16,87*,-1
CC1(C)Oc2ccccc2[C@H]2OCC3(CCN(C(=O)c4ccc5ncccc5c4)CC3)C[C@@H]21,-165,-202,-181,i
COc1ccc(-n2cc(-c3ccccc3)c3c(NC4CC4)ncnc32)cc1,-1,7,5,4
O=C(COc1ccc(C2CCCCC2)cc1)Nc1ccc2oc(-c3cccnc3)nc2c1,-11,-9,0,26
Cc1ccc2c(c1)[nH]c(=O)c1nc(C(=O)Nc3ccccc3C)nn12,-18,-20,24,-135
Cc1cc(OCC(=O)Nc2cccc(C#N)c2)nc(N2CCCC(C)C2)n1 (stereo unspecified),1,7,4,0
CC(C)CCNC(=O)C1(c2ccc(NS(=O)(=O)c3ccccc3F)cc2)CC1,9,0,3,-3
O=C(NCc1ccc2c(c1)OCO2)c1cn2cc(Cl)ccc2n1,-4,-18,47*,29
COc1ccc(S(=O)(=O)N2CCCCCC2)cc1C(=O)Nc1ccccc1N1CCOCC1,-2,0,-37,-24
C[C@@H](NC(=O)c1ccc2c(c1)OCCO2)c1nc2cc(-c3ccccc3F)ncn2n1,43*,47*,66*,78*
O=C(NCc1noc(-c2ccccc2)n1)c1cccc(F)c1,-11,-7,·,-14
COc1ccc(C)cc1N1CCCn2c1nc1c2c(=O)n(CCN2CCCCC2)c(=O)n1C,10,5,5,10
Cc1cccc(-c2nn(-c3ccccc3)c3c2c(C)cc(=O)n3CC(=O)N2CCOCC2)c1,-14,-16,-1,-10
COc1cc(C2CC(c3cccc(O)c3)=NN2C(C)=O)cc(OC)c1OC (stereo unspecified),-11,-10,·,-16
CC1O[C@@H](c2ccc3c(c2O)C(=O)C2=C(C3=O)[C@@]3(O)C(=O)C(O)[C@](C)(O)C[C@@]3(O)C=C2)CC[C@@H]1OC(=O)/C=C/C=C/C=C/[C@@H]1O[C@@](C)(C(=O)O)O[C@H]1C (stereo partly specified),46*,48*,48*,-106
C[C@]12C(=O)N(c3cccc(C(=O)O)c3)C(=O)N1CCc1c2[nH]c2ccccc12,10,11,20,36*
COC(=O)c1cc2c(ccn2-c2ccc(F)cc2)n1Cc1ccccn1,-7,-13,-7,-17
COc1ccc(C(C)=O)cc1CC(=O)Nc1nc2ccccc2[nH]1,5,24,59*,21
COc1cccc(S(=O)(=O)N2CCn3nc(C(C)(C)C)cc3C2)c1,17,21,12,79*
O=C(CSc1nnc(CNC(=O)c2ccccc2F)o1)Nc1ccc(OC(F)(F)F)cc1,-1,9,63*,32*
O=C1CC(O)C(C2=CC(=O)c3c(O)cccc3C2=O)O1 (stereo unspecified),71*,83*,71*,8
COc1ccc(Cn2nnc(C(=O)N3CCSCC3)c2-n2cccc2)cc1,4,20,33*,-41
CCC(=O)N1CCN(c2ccnc3cc(Cl)ccc23)CC1,0,-10,-6,0
COc1ccc(S(=O)(=O)N2CCC(c3ncc(C)[nH]3)C2)cc1 (stereo unspecified),12,9,12,31*
SMILES,OTUD3 block,USP28 block,USP17 inh,USP30 block
O=C(CCn1c(=O)c2ccccc2n(CC(=O)Nc2ccc3c(c2)OCCO3)c1=O)NCCc1ccccc1,-4,-2,48*,4
CSc1cccc(NC(=O)C2C3C=CC4(O3)C2C(=O)N(Cc2ccc(C)cc2)C4C(=O)NC2CCCCC2)c1 (stereo unspecified),9,10,50*,18
N[C@@H]1C[C@@H](Oc2ccccc2)[C@H](O)[C@H]1N1CCCCC1,0,·,-16,·
CCc1nc(-c2cccc(-c3noc(CNC(C)=O)n3)c2)cs1,0,17,3,-54
COc1ccc2c(c1OC)C(=O)N1C2c2[nH]c3ccccc3c2C[C@H]1C(=O)NCc1ccccc1 (stereo partly specified),-21,-17,-10,-81
O=C(Cn1cnc(S(=O)(=O)N2CCCCC2)c1)Nc1cccc2c1CCCC2,-2,-3,-1,-7
CCOc1cccc2nnc(NC(=O)Nc3ccccc3CC)n12,0,10,56*,54*
Cc1ccc(NC(=O)COC(=O)Cn2cnc3c2c(=O)n(C)c(=O)n3C)cc1,5,8,4,3
CCN(CC)C(=O)CC[C@H]1CNC(=O)[C@@H]2[C@@H](CCN2Cc2ccccn2)N1C,5,-16,-74,-8
Cc1ccc(N2CC(c3nc(-c4ccc5oc(C)nc5c4)no3)CC2=O)cc1 (stereo unspecified),-4,-1,3,0
COc1cccc(CNC(=O)C2Oc3ccccc3NC2=O)c1 (stereo unspecified),1,-2,-1,-10
CNC(=O)N1CCCn2c(nc3ccccc32)C1Cc1ccccc1 (stereo unspecified),-1,0,0,-3
Cc1c(CC(=O)NC(Cc2ccc(Cl)cc2)C(=O)O)c(=O)oc2c(C)c(O)ccc12 (stereo unspecified),3,5,-3,18
O=C(Nc1cccc2ccccc12)C1CCCN(S(=O)(=O)Cc2ccccc2)C1 (stereo unspecified),7,7,73*,23
COc1ccc(NC(=O)C2C3C=CC4(O3)C2C(=O)N(CCc2ccccc2)C4C(=O)NC2CCCCC2)cc1 (stereo unspecified),22,7,35*,56*
Cc1c(S(=O)(=O)NC2CCCCNC2=O)sc2ccc(Cl)cc12 (stereo unspecified),2,6,51*,10
CCn1c(CCNC(=O)c2ccccc2)nc2ccccc21,4,·,4,·
CC(C)=CCc1ccc2[nH]cc(C3=C(O)C(=O)C(c4c[nH]c5ccccc45)=C(O)C3=O)c2c1,9,21,43*,-116
COc1ccc(Cl)c(NC(=O)C2CC(=O)Nc3cc(-c4ccccc4)nn32)c1 (stereo unspecified),12,29,57*,22
CC(C)c1nc2sc3c(NCCN4CCOCC4)ncnc3c2c2c1CCC2,7,35*,9,6
Cc1nn2c(CNC(=O)Cc3ccccc3F)c(C)nc2s1,-4,-23,-30,-17
Cc1cc(=O)n2c3c(c4c(cc13)c(CO)cc(=O)n4C)OC2,6,23,85*,7
CN1CC(NC(=O)/C=C/c2ccc3c(c2)OCO3)CC1=O (stereo unspecified),1,0,-6,-2
c1ccc(-c2noc(-c3cc(-c4ccncc4)nc4ccccc34)n2)nc1,-1,22,53*,14
CC1=C(c2ccc(C)c(C)c2)S(=O)(=O)NC1=NCC(=O)Nc1ccc(F)cc1F,-1,6,48*,3
COc1ccc(C)cc1-n1nnnc1SCC(=O)c1cc(C)ccc1C,12,22,4,32*
COc1ccc(NC(=O)CC(C)CC(=O)Nc2ccc(C(C)C)cc2)c(OC)c1 (stereo unspecified),14,2,46*,20
Cc1cccc(NC(=O)c2noc3c2CCCC3)n1,3,·,4,·
Cc1cc(C)cc(NS(=O)(=O)c2cc3c4c(c2)CC(=O)N4CCC3)c1,-9,4,-12,-7
COCCCNC(=O)COc1c(-c2ccc(OC)cc2)oc2ccccc2c1=O,19,18,23,49*
